# Data: PubChem BioAssay (NCATS)
# Values joined by “and” are separate entries in the source; they are usually repeats but may differ in a detail not shown here. Identical values can stand only once. Inconclusive results are not listed. Active and inactive are the calls of the source. Unless noted, calls follow the shape of the dose curve; as a rule, active = well fitted curve in the direction sought with a large enough effect; inconclusive = small, poorly fitted or top-dose-only effect, or another doubt; inactive = no such curve, though single readings can be large; an effect the other way counts as inactive or inconclusive.
# Key:
# [1] = Confirmation and Secondary Assay for Modulators of Hemoglobin Beta Chain Splicing at IVS2 654 locus (AID 910);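 also: HeLa cells stably carrying EGFP split by mutant beta-globin IVS2-654 intron; % of control where 0% means no effect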
# How it was run: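 HeLa cells stably expressing EGFP interrupted by β-globin IVS2-654 intron, seeded overnight in Opti-MEM/2% FCS, then treated 2 days at 37 °C. Restored splicing read as total peak GFP intensity per well by laser scanning cytometry (488 nm excitation, 500–520 nm emission); 500 nM antisense PNA as control.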
# [2] = Confirmation and Secondary Assay for Modulators of Hemoglobin Beta Chain Splicing at IVS2 705 locus (AID 930);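 also: HeLa cells stably expressing the EGFP-705 splicing reporter; GFP fluorescence per well restored by corrected splicing of the IVS2-705 intron in EGFP; % of control where 0% means no effect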
# How it was run: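 Read-out: total peak GFP fluorescence per well (488 nm excitation, 500-520 nm emission) by laser-scanning cytometry. Cells: HeLa EGFP-705 splicing reporter, 2 days compound exposure in Optimem/2% FCS.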
# [3] = qHTS Assay for Lipid Storage Modulators (AID 1519; calls by dose curve); settings: Drosophila S3 cells, BODIPY lipid droplet/cell ratio, laser cytometry, cells loaded with oleic acid
# How it was run: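 Cells seeded at 5,000 per well were treated with compounds over a concentration series and loaded with oleic acid (400 uM, as added). Lipid droplet fluorescence (488 nm excitation, 500-530 nm channel) was read by laser-scanning cytometry and normalized to 20 uM Triacsin C.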
# [4] = target: Ubiquitin carboxyl-terminal hydrolase 1 (Homo sapiens) (UniProt O94782); assay: Inhibitors of USP1/UAF1: Pilot qHTS (AID 504865);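 also: rhodamine fluorescence freed from ubiquitin-rhodamine substrate followed over time; top concentration of the series differs between compounds; % is scaled to controls: 0 for no effect and ±100 for the full control effect; nearly all actives have a fitted effect of over 35% in size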
# Ubiquitin carboxyl-terminal hydrolase 1 (Homo sapiens), sequence (O94782 whole entry, looked up): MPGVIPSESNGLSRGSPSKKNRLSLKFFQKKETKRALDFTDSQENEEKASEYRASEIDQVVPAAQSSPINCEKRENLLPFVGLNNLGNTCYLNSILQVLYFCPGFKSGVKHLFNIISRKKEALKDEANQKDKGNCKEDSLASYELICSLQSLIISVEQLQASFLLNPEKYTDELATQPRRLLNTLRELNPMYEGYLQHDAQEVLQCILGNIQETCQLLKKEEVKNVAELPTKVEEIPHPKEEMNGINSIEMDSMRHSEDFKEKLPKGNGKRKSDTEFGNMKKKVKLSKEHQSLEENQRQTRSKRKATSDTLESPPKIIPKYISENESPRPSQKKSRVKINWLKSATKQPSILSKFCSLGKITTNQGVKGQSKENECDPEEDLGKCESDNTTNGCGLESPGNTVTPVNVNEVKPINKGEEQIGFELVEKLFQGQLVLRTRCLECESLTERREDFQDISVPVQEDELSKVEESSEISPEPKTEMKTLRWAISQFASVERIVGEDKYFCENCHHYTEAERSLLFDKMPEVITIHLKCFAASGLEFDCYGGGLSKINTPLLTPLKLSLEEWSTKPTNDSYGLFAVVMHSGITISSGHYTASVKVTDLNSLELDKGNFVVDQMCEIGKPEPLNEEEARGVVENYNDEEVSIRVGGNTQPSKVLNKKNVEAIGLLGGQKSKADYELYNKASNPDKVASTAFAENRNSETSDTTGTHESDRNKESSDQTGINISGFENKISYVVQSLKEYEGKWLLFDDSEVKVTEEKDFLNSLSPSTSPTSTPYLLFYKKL
# How it was run: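 1nM USP1/UAF1 + cpd, 15 min RT; start w/ Ub-Rho 150nM final; kinetic FL 480/540 nm, 6 reads q60 s. Buffer 50mM HEPES pH 7.8, 0.5mM EDTA, 1mM TCEP, 0.01% Tween-20, 0.1 mg/ml BSA.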
# [5] = target: Glutathione peroxidase 1 (Homo sapiens) (UniProt P07203); assay: Primary qHTS Assay for Inhibitors of Recombinant Selenoprotein Glutathione Peroxidase 1 (GPX1) (AID 1845191); settings: outcome: dose series up to 48.8 µM unless noted; also: % is scaled to controls: 0 for no effect and ±100 for the full control effect; nearly all actives have a fitted effect of over 65% in size
# Glutathione peroxidase 1 (Homo sapiens), sequence (P07203 whole entry, looked up): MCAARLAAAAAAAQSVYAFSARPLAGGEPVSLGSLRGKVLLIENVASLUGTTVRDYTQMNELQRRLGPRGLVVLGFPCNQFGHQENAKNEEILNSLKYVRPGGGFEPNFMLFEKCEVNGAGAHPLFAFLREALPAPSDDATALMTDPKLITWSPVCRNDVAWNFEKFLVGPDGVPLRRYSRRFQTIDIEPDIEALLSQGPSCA
# How it was run: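 GR-coupled assay: compounds preincubated 30 min at room temperature with GPX1, then reaction started with CHP; final 10 nM GPX1, 1 mM GSH, 0.5 mM CHP, 0.5 mM NADPH, 100 nM GR, 0.01% BSA, pH 7.5 Tris buffer. NADPH fluorescence (340/450 nm) read at 0 and 15 min.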
# [6] = AP1 Signaling Pathway (AID 357; active = well fitted curve in either direction with a large enough effect, not every such curve was filed as active;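 also: ME-180 reporter cells stimulated with EGF at its EC50 level; % is scaled to controls: 0 for no effect and ±100 for the full control effect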); settings: ME-180 AP-1-bla reporter, EGF-induced, beta-lactamase ratio, 5 h; at 7.69 µM (top of the series) unless noted
# How it was run: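 A ratiometric CCF4 readout (405 nm excitation; 460 and 530 nm emission) quantified AP-1-driven beta-lactamase in ME-180 cells after 5 h with compound and EC50 EGF; AC50 values were derived for activators and inhibitors.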
# [7] = NFAT Signaling Pathway (AID 444; active = well fitted curve in either direction with a large enough effect, not every such curve was filed as active;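 also: carbachol stimulus at about its EC50 of 1 µM final; % is scaled to controls: 0 for no effect and ±100 for the full control effect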); settings: Jurkat NFAT-bla M1, carbachol, beta-lactamase ratio, 5 h; at 7.69 µM (top of the series) unless noted
# How it was run: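 Jurkat cells with NFAT-driven β-lactamase reporter and co-expressed M1 receptor, stimulated with carbachol (final 1 uM, ~EC50), compound titration, 5 h at 37 °C. CCF4 loaded 1 h at RT; 460/530 nm ratio gave %activity and AC50.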
# [8] = Stat Signaling Pathway (AID 446; active = well fitted curve in either direction with a large enough effect, not every such curve was filed as active;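 also: ME-180 cervical cancer cells given 40 pM IL-6 alongside compound; SIE-controlled beta-lactamase reporter measured as 460/530 nm FRET emission ratio; % is scaled to controls: 0 for no effect and ±100 for the full control effect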); settings: ME-180 SIE beta-lactamase reporter, IL-6 stimulated, 5 h; at 7.69 µM (top of the series) unless noted
# How it was run: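 Screening format detects activators and inhibitors alike: ME-180 SIE-bla cells stimulated at 40 pM IL-6 for 5 hrs with compound, then dual-emission beta-lactamase read at 405 nm excitation.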
# [9] = target: Glucocorticoid receptor (Homo sapiens) (UniProt P04150); assay: GR-GFP Redistribution (AID 450;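 active = compounds whose dose series gives a full or clear partial fitted curve of increased nuclear translocation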; also: potency is read from the fitted curve at half-maximal effect); settings: U2OS GR-GFP nuclear translocation, laser cytometry, 2 h
# Glucocorticoid receptor (Homo sapiens), sequence (P04150 whole entry, looked up, the tested form may be a part): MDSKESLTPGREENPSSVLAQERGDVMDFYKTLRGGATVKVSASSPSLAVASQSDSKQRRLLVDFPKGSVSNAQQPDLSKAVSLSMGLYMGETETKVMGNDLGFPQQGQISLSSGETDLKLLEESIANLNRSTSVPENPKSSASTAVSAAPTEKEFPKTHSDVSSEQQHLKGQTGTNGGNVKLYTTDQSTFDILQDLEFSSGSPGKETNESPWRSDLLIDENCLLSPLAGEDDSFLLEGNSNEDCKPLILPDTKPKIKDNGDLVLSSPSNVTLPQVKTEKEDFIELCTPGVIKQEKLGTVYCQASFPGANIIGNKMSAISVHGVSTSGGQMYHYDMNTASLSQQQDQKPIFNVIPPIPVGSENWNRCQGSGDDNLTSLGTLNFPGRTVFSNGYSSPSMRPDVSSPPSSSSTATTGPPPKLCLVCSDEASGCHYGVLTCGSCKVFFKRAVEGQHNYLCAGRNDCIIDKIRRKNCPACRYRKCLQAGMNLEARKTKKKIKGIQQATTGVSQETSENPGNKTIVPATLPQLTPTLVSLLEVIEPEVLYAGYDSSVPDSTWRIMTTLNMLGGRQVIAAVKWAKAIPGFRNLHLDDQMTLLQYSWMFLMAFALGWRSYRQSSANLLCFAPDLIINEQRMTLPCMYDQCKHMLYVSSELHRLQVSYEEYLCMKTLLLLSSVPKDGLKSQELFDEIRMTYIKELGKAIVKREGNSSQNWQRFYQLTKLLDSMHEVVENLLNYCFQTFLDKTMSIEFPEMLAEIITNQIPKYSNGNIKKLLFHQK
# [10] = target: Glucocorticoid receptor (Homo sapiens) (UniProt P04150); assay: GR-EFC Redistribution (AID 451; calls by dose curve; also: potency is read from the fitted curve at half-maximal effect); settings: CHO-K1 GR-EFC translocation, beta-gal luminescence, 2 h
# How it was run: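 CHO-K1 cells expressing nuclear EA and GR-ED fragments of b-gal; compounds titrated up to 46 uM final, 2 h at 37 C. GR nuclear translocation read as complemented b-gal luminescence after 1 h RT detection.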
# [11] = target: Mitogen-activated protein kinase 10 (Mus musculus) (UniProt Q61831); assay: JNK3 AlphaScreen Assay (AID 530; active = well fitted curve in either direction with a large enough effect, not every such curve was filed as active;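 also: kinase came from lysate of stimulated human HepG2 cells; signal reports phosphorylation of biotinylated GST-cJun 1-79 at Ser73 with 10 µM ATP; % is scaled to controls: 0 for no effect and ±100 for the full control effect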)
# How it was run: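 Pre-activated (IL-1β/TNFα) JNK3 in HepG2 lysates phosphorylates biotin-GST-cJun(1-79), 10 uM ATP; anti-phospho-cJun(Ser73) AlphaScreen read at room temperature, pH 7.6 Tris buffer. Compounds pre-incubated 15 min as titrations.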
# [12] = target: 3',5'-cyclic-AMP phosphodiesterase 4B (Homo sapiens) (UniProt Q07343); assay: qHTS Assay for Inhibitors of PDE-IV (AID 607; active = well fitted activation curve with a large enough effect in the main read-out, with a control signal flat, not every such curve was filed as active; also: % of control where 0% means no effect)
# 3',5'-cyclic-AMP phosphodiesterase 4B (Homo sapiens), sequence (Q07343 whole entry, looked up): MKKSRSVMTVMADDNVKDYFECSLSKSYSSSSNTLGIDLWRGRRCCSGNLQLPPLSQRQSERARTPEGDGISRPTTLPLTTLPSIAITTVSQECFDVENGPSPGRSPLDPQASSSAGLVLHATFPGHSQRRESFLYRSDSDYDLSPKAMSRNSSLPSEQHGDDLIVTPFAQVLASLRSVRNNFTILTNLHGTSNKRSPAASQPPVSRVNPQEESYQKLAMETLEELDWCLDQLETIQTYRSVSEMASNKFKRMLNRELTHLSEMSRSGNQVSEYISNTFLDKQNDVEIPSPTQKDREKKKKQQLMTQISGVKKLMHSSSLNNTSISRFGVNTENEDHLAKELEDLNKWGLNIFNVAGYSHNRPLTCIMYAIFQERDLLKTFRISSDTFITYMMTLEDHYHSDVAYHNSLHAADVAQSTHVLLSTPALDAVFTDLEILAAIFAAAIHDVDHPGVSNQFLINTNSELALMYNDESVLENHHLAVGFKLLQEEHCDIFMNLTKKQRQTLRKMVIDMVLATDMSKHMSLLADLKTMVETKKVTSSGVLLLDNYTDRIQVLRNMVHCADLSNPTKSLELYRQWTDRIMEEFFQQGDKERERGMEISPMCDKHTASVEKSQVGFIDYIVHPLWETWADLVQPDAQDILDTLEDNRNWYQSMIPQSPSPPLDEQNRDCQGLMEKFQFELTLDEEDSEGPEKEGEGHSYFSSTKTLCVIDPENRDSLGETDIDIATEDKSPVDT
# How it was run: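 The readout is membrane depolarisation from a cAMP-sensing CNG channel, detected with a potential dye at ex 535/em 590. Cells were HEK293-derived (endogenous PDE-IV) at 1000 cells/well, titrated up to 22.9 uM final.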
# [13] = target: Cytochrome P450 2D6 (Homo sapiens) (UniProt P10635); assay: qHTS Assay for Inhibitors and Substrates of Cytochrome P450 2D6 (AID 891); also: potency is read from the fitted curve at half-maximal effect; nearly all actives have a fitted effect of over 60% in size
# Cytochrome P450 2D6 (Homo sapiens), sequence (P10635 whole entry, looked up): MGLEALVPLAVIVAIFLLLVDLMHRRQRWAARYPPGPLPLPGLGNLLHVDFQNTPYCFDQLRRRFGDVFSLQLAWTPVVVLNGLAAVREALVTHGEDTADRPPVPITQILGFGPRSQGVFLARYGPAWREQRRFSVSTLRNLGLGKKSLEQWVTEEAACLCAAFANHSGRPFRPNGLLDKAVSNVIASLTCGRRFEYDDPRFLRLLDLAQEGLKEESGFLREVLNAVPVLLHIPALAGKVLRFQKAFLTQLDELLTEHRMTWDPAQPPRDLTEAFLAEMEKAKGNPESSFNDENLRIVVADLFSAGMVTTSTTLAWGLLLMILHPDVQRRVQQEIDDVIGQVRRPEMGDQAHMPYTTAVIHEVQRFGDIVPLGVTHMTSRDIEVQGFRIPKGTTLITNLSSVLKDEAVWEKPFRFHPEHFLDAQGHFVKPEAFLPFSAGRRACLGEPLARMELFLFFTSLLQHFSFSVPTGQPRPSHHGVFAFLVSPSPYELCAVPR
# How it was run: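 Human CYP2D6 (5 nM) with 30 uM Luciferin-ME EGE (at Km) in 100 mM KPO4, compound preincubated 10 min, then NADPH regeneration system for 60 min at room temperature. Luciferin read by luminescence; normalized to 1.43 uM quinidine.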
# [14] = target: Cytochrome P450 3A4 (Homo sapiens) (UniProt P08684); assay: qHTS Assay for Inhibitors and Substrates of Cytochrome P450 3A4 (AID 884); also: % is scaled to controls: 0 for no effect and ±100 for the full control effect; nearly all actives have a fitted effect of over 50% in size
# Cytochrome P450 3A4 (Homo sapiens), sequence (P08684 whole entry, looked up): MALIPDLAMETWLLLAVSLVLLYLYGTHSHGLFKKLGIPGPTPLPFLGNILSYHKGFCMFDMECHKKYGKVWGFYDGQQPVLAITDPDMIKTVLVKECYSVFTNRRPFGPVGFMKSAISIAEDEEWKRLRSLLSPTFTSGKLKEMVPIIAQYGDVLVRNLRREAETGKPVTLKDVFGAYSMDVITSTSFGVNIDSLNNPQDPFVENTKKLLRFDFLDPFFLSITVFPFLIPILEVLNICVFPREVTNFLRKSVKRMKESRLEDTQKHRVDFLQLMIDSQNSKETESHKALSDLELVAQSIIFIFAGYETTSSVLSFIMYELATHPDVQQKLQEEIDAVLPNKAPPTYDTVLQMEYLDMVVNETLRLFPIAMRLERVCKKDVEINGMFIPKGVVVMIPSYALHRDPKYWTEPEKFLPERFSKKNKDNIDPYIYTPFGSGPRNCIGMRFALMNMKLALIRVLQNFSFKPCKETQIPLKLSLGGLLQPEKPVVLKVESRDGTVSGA
# How it was run: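 20 nM human CYP3A4 with 25 uM Luciferin-PPXE (at KM) in 200 mM KPO4, preincubated 10 min with compound; NADPH regeneration started a 60 min RT reaction. Luciferin detected by luminescence, normalized to 57 uM ketoconazole as full inhibition.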
# [15] = measured here: cell count channel max response
# [16] = measured here: lipid channel max response
compound,measurement,setting,value
C#C[C@]1(O)CCC2C3CCC4=C(CCC(=O)C4)C3CC[C@@]21C (some centres not stated),Potency,[1],inactive
same,outcome,[2],inactive
same,"activity change, negative = inhibition",[3]; at 57.5 µM (top of the series),7.93% (inactive)
same,max response,[3]; [15],-6.89%
same,max response,[3]; [16],3.32%
same,Potency,[4],inactive
same,outcome,[5],inactive
COC(=O)C1=CO[C@@H](C)[C@H]2CN3CCc4c([nH]c5ccccc45)[C@@H]3C[C@H]12,"activity change, negative = inhibition",[6],-20.4% [at 17.2 µM] (inactive) and -6.91% [at 17.2 µM] (inactive)
same,"activity change, negative = inhibition",[7],-3.19% [at 17.2 µM] (inactive) and -17.9% [at 17.2 µM] (inactive)
same,"activity, negative = inhibition",[8],8.22% [at 17.2 µM] (inactive) and -4.95% [at 17.2 µM] (inactive)
same,Potency,[9],> 20.6 µM (inactive)
same,Potency,[10],> 20.6 µM (inactive)
same,Potency,[11],inactive
same,Potency,[12],inactive
same,Potency,[13],2 nM (active) and 7.9 nM (active)
same,"activity change, negative = inhibition",[3]; at 25.7 µM (top of the series),-0.703% (inactive) and -0.794% (inactive)
same,max response,[3]; [15],3.91% and -17.6%
same,max response,[3]; [16],2.39% and -19.1%
same,Potency,[4],inactive
CC1(C)SC2C(NC(=O)Cc3ccccc3)C(=O)N2C1C(=O)O (configuration not stated),Potency,[1],inactive
same,outcome,[2],inactive
same,"activity change, negative = inhibition",[3]; at 57.5 µM (top of the series),5.55% (inactive)
same,max response,[3]; [15],11.4%
same,max response,[3]; [16],23.9%
same,Potency,[4],inactive
same,outcome,[5],inactive
O=C(/C=C/c1ccc(O)c(O)c1)OC(Cc1ccc(O)c(O)c1)C(=O)O (configuration not stated),Potency,[14],inactive
same,outcome,[2],inactive
same,"activity change, negative = inhibition",[3]; at 57.5 µM (top of the series),6.07% (inactive) and 7.21% (inactive)
same,max response,[3]; [15],10.1% and -5.16%
same,max response,[3]; [16],18.1% and 1.39%
same,Potency,[4],inactive
